# According to PubChem BioAssay AID1531 (NMMLSC, 2009):
# In all, about 290,000 compounds went through this assay and about 3,300 (1.1%) were called active. For the sample, actives were picked, then their nearest neighbours and some compounds at random. Unmarked numbers belong to inactive results. No stated cut-off is given here; in the data, active means binding response below about 67% or above about 130%; inconclusive means no clear call, values can overlap the other calls; inactive means in between.
# Target: Mitogen-activated protein kinase kinase kinase 2 (Homo sapiens) (UniProt Q9Y2U5)
# Experiment: wildtype MEKK2 PB1-MEK5 interaction, increase or decrease – biochemical, multiplex bead flow cytometry, Alexa488-MEK5, primary screen (AID 1531)
# Settings: Alexa488-MEK5 binding to MEKK2 WT, at 10 µM, actives lie on both sides
row,SMILES,binding response (% of control)
1,O=C(CCN1CCc2ccccc2C(O)(c2ccccc2)C1)c1ccc2c(c1)OCCO2 (stereo unspecified),103%
2,CCOC(=O)c1cc(-c2nnc(-c3cc(OC)c(OC)c(OC)c3)o2)c(C)nc1C,104%
3,COc1ccccc1N1CCN(CCCCOc2ccc(F)cc2)CC1,135% (active)
4,CCn1c(SCC(=O)NC2CC2)nnc1-c1ccccc1OC,100%
5,O=C(NCCCN1CCCCCC1)C1CC(=O)N(C2CCCC2)C1 (stereo unspecified),162% (active)
6,O=C1Nc2cc(C(=O)N3CCN(c4ccc(F)cc4)CC3)ccc2NC1CSCc1cccc(F)c1 (stereo unspecified),87%
7,CCCC[C@@H]1CN=C(N)N1CCc1cccc(F)c1,107%
8,CC1=C(N2CCN(c3ncccn3)CC2)CCC1=O,111%
9,CCN1/C(=C/c2ccc3ccc(C)cc3[n+]2CC)Sc2ccccc21,74%
10,C=CC1=C(C(=O)O)N2C(=O)[C@@H](NC(=O)/C(=N/OCC(=O)O)c3csc(N)n3)[C@H]2SC1,98%
11,O=C(NC(=S)NC1CCCCC1)c1ccc(Cl)cc1,103%
12,COc1ccc(CCNS(=O)(=O)c2cc3c(cc2C)NC(=O)CO3)cc1OC,98%
13,CCOC(=O)N1CCC(NC(=O)CCc2ccccc2)CC1,107%
14,CCOC(=O)Cc1csc(NC(=O)CSc2nc(C)cc(=O)[nH]2)n1,61% [inhibitor] (active)
15,CCOc1ccc(C(=O)NCCCN2CCCC2=O)cc1,112%
16,CC(Sc1nnc(CNC(=O)c2ccccc2F)n1C)C(=O)Nc1nccs1 (stereo unspecified),101%
17,O=C(N/N=C/c1cccc(O)c1)c1cc2c(ccc3ccccc32)o1,97%
18,CCOC(=O)c1ccc(Nc2cc3ccccc3c(=O)[nH]2)cc1,99%
19,O=C(CSc1nc2nccnc2c(=O)n1Cc1cccs1)Nc1ccccc1F,90%
20,CCN(CC)c1ccc(/C=N/NC(=O)CNC(=O)c2cccs2)cc1,92%
21,CC(C)c1ccc(C(=O)NCCCc2ccccc2)cc1,2% [inhibitor] (active)
22,COC(=O)c1[nH]c2ccccc2c1NC(=O)CN1CCCc2ccccc21,-2% (active)
23,O=C(Nc1ccc(Cl)cc1)OCc1cc(-c2ccccc2)on1,112%

row,SMILES,binding response (% of control)
1,COc1ccc(S(=O)(=O)N2CCC(C(=O)NCCC(=O)NCc3cccc(OC)c3)CC2)cc1,104%
2,O=C(NCC1CCN(Cc2ccccc2Cl)CC1)Nc1cccc(Cl)c1,110%
3,Cc1c(NC(=O)CSc2nnnn2-c2ccc(C(=O)O)cc2)c(=O)n(-c2ccccc2)n1C,-12% (active)
4,COc1ccc(-c2[nH]ncc2CN(C)Cc2c(C)n[nH]c2C)c(OC)c1,-2% [inhibitor] (active)
5,CCOc1cc(/C=C/c2nc3ccccc3c(=O)[nH]2)cc(Br)c1OC,98%
6,O=C(CN1CCN(c2ccccn2)CC1)NC1CCCCC1,104%
7,OC(CNCC1CCCO1)Cn1c2ccc(Br)cc2c2cc(Br)ccc21 (stereo unspecified),141% (active)
8,CCOC(=O)CSc1nc2ccc(C)cc2n2cnnc12,96%
9,CC(Sc1nnc(-c2ccccc2F)n1C1CC1)C(N)=O (stereo unspecified),104%
10,Cc1ccc(N(CC(=O)NC2CCCCC2)C(=O)CCCC(=O)Nc2ccccn2)c(C)c1,105%
11,FC(F)(F)c1cccc(Nc2ncnc3ccccc23)c1,103%
12,COc1ccc(CN2[C@@H](CC(=O)O)c3cc(F)ccc3S2(=O)=O)cc1,84%
13,C#CCOCCOCCOCCNc1nc(N2CCN(C(=O)[C@H](Cc3ccc(O)cc3)n3cc(C(N)CC(C)C)nn3)CC2)nc(N2CCN(C(=O)[C@H](CCC(=O)O)n3cc(C(N)[C@H](C)CC)nn3)CC2)n1 (stereo partly specified),106%
14,Fc1ccccc1COc1cccc2cccnc12,110%
15,COCCNc1cc(-c2ccccc2)nc2cc(-c3cccc(F)c3)nn12,118%
16,O=C(Nc1ccccc1Cl)NC1(C(=O)N2CCOCC2)CCCCC1,96%
17,O=C(CN1CCN(c2ccccn2)CC1)N1CCc2ccccc21,3% (active)
18,COc1ccc(Cn2c(-c3ccc(Cl)cc3)c[n+]3ccccc23)cc1,112%
19,CCn1cc(CN2CCC(n3nccc3NC(=O)CCCc3ccccc3)CC2)c(C)n1,108%
20,OCC[C@H]1C[C@H](O)[C@@H](O)[C@]2(CCCCO2)O1,98%
21,CS(=O)(=O)N1CCN(C(=O)CSc2ccccc2)CC1,101%
22,COc1ccc(C2NC(=O)C(=O)/C2=C(\O)c2ccc(Cl)cc2)cc1OC (stereo unspecified),109%
23,COCCCNC(=S)N1CCN(c2nc(-c3cccc(OC)c3)cs2)CC1,95%
